What is called AC50 is the concentration giving half of the maximal activity seen. One may read the IC50 as the concentration that inhibits the measured activity by half. Usually viability stands for a read-out of living cells in per cent, often relative to untreated cells.

From PubChem BioAssay come the findings set out here.

Records with an inconclusive call do not appear. Activity calls are given as the source filed them.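 How the source made its calls, unless noted: active means normalized viability below 100% at a tested concentration; inactive means the rest.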

Assay [1] is described as follows: viability loss in pontine glioma line – cell-based, SU-DIPG-XVII, MIPE5.0, CellTiter-Glo, qHTS, dose response (AID 1347060; cut-off not given, nearly all actives have AC50 up to about 26 µM;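 on AC50: cells exposed to compound for 48 hours before viability readout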). As to conditions: CellTiter-Glo ATP luminescence. (ATP-based viability assays read luminescence as a measure of living cells.)
A short description of assay [2]: viability loss in pontine glioma line – cell-based, SU-DIPG-IV, MIPE4.0, CellTiter-Glo, qHTS, dose response (AID 1347063; cut-off not given, nearly all actives have AC50 up to about 30 µM;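 further: compound exposure lasted 48 hours before the viability readout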). The following applies: CellTiter-Glo ATP luminescence.
Assay [3] is described as follows: viability loss in pontine glioma line – cell-based, SU-DIPG-XIII, MIPE5.0, CellTiter-Glo, qHTS, dose response (AID 1347064; cut-off not given, nearly all actives have AC50 up to about 23 µM;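 on AC50: cells exposed to compound for 48 hours before the viability read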). The following applies: CellTiter-Glo ATP luminescence.
Assay [4] can be described thus: viability loss in pontine glioma line – cell-based, SU-DIPG-XXV, MIPE5.0, CellTiter-Glo, qHTS, dose response (AID 1347065; cut-off not given, nearly all actives have AC50 up to about 26 µM;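 further: cells exposed to compound for 48 hours before ATP readout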). As to conditions: CellTiter-Glo ATP luminescence.
Assay [5] is described as follows: JHH-DIPG-1 glioma cell viability, MIPE5.0 library, CellTiter-Glo luminescence, qHTS (AID 1347067; cut-off not given, nearly all actives have AC50 up to about 26 µM;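 further: cells exposed to compound for 48 hours before readout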). As to conditions: JHH-DIPG-1 glioma viability, CellTiter-Glo ATP luminescence.
Assay [6] can be described thus: growth inhibition of DIPG cells – cell-based, MIPE5.0 library, qHTS (AID 1347068; cut-off not given, nearly all actives have IC50 up to about 30 µM;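 on IC50: cells exposed to compound for 48 hours before viability readout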). As to conditions: SU-DIPG-XXV viability. (In qHTS, concentration-response curves come from the screen itself.)
The nature of assay [7]: viability loss with induced miR-34 in A549 – imaging, A549 dox-inducible miR-34, nuclei and caspase counts, primary screen (AID 1347080;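 active means compounds whose cell count with miR-34 switched on is under 0.7 times the count with it off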). As to conditions: A549 miR-34 inducible, Hoechst nuclei count, 48 h.
The nature of assay [8]: compounds altering HSF1 focus formation in cells – imaging, Selleck Cancer Library (AID 1347162; in the data active means plate-normalised HSF1 focus index below about 0.46). As to conditions: human cells, HSF1 nuclear foci imaging, at 10 µM; SSMD: measured here: HSF1 foci SSMD mean; cell count: measured here: cell number; plate-normalised HSF1 focus index: stronger effect = lower value.
Assay [9] can be described thus: MELAS cybrid and Rieske KO viability enhancers – cell-based, MELAS cybrids, Rieske KO mouse fibroblasts, CellTiter-Glo, primary screen (AID 1508586;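 active means mean z-score across replicates of 1.96 or higher in either the MELAS or the Rieske mutant cell line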;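 further: z relative to plate mean and SD of compound and empty wells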). The following applies: low glucose.
The nature of assay [10]: drug combination growth inhibition, ovarian cancer – cell-based, oncology-focused library, rucaparib conditional, profiling panel (AID 1508598). The following applies: patient-derived ovarian cancer cells, CellTiter-Glo viability, 144 h, stronger effect = lower value.
Assay [11] in a line: growth inhibition of DIPG cells – cell-based, MIPE4.0 library, CellTiter-Glo luminescence, qHTS (AID 1347066; cut-off not given, nearly all actives have AC50 up to about 30 µM;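 further: cells exposed to compound for 48 hours before readout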). As to conditions: SU-DIPG-VI viability, CellTiter-Glo ATP luminescence.

For `N#CCNC(=O)c1ccc(-c2ccnc(Nc3ccc(N4CCOCC4)cc3)n2)cc1`, the AC50 in assay [1] is 16.6 µM (active); in assay [2], 20.9 µM (active); in assay [3], 13.2 µM (active); in [4], 16.6 µM (active); in [5], 13.2 µM (active). For the same compound, the IC50 in [6] is 18.6 µM (active). In addition, the fold change in [7] (stronger effect = lower value, cell number ratio, induced over uninduced) is 0.941 (inactive); in assay [7] (measured here: relative caspase fold change +Dox/-Dox), 0.89. Also, the cell count in assay [7] (measured here: total cells with miR-34 induction, stronger effect = lower value) was 1150; in assay [7] (measured here: total cells without miR-34 induction), 1230; in assay [8] it was 7330. In addition, the SSMD in [8] was -3.51. The plate-normalised HSF1 focus index in assay [8] was 0.876 (inactive). Also, the z-score is 5.22 (active) in [9] (MELAS cybrid survival, CellTiter-Glo 48 h, stronger effect = higher value) and -1.38 in assay [9] (Rieske KO mouse fibroblast survival, CellTiter-Glo 72 h). In addition, the viability in assay [10] (at 0.000305 µM, OCI-C5x cells, with rucaparib 10 µM, 100% = cells with rucaparib alone) is 109% (inactive); in assay [10] (at 0.000305 µM, OCI-C5x cells, without rucaparib) it was 113% (inactive); in assay [10] (at 0.000305 µM, OCI-P5x cells, with rucaparib 20 µM, 100% = cells with rucaparib alone), 105% (inactive); in [10] (at 0.000305 µM, OCI-P5x cells, without rucaparib) it was 104% (inactive); in [10] (at 0.00122 µM, OCI-C5x cells, with rucaparib 10 µM, 100% = cells with rucaparib alone), 103% (inactive); in assay [10] (at 0.00122 µM, OCI-C5x cells, without rucaparib) it was 108% (inactive). Further, the viability is 105% (inactive) in [10] (at 0.00122 µM, OCI-P5x cells, with rucaparib 20 µM, 100% = cells with rucaparib alone); 103% (inactive) in assay [10] (at 0.00122 µM, OCI-P5x cells, without rucaparib); 110% (inactive) in assay [10] (at 0.00488 µM, OCI-C5x cells, with rucaparib 10 µM, 100% = cells with rucaparib alone); 117% (inactive) in assay [10] (at 0.00488 µM, OCI-C5x cells, without rucaparib); 106% (inactive) in assay [10] (at 0.00488 µM, OCI-P5x cells, with rucaparib 20 µM, 100% = cells with rucaparib alone); 96.8% (active) in assay [10] (at 0.00488 µM, OCI-P5x cells, without rucaparib). Moreover, the viability in assay [10] (at 0.0195 µM, OCI-C5x cells, with rucaparib 10 µM, 100% = cells with rucaparib alone) was 109% (inactive); in [10] (at 0.0195 µM, OCI-C5x cells, without rucaparib) it was 104% (inactive); in [10] (at 0.0195 µM, OCI-P5x cells, with rucaparib 20 µM, 100% = cells with rucaparib alone) it was 103% (inactive); in [10] (at 0.0195 µM, OCI-P5x cells, without rucaparib), 93.3% (active); in assay [10] (at 0.0781 µM, OCI-C5x cells, with rucaparib 10 µM, 100% = cells with rucaparib alone), 122% (inactive); in [10] (at 0.0781 µM, OCI-C5x cells, without rucaparib), 116% (inactive). The viability in assay [10] (at 0.0781 µM, OCI-P5x cells, with rucaparib 20 µM, 100% = cells with rucaparib alone) is 96.9% (active); in assay [10] (at 0.0781 µM, OCI-P5x cells, without rucaparib), 92.3% (active); in [10] (at 0.313 µM, OCI-C5x cells, with rucaparib 10 µM, 100% = cells with rucaparib alone), 108% (inactive); in [10] (at 0.313 µM, OCI-C5x cells, without rucaparib) it was 105% (inactive); in assay [10] (at 0.313 µM, OCI-P5x cells, with rucaparib 20 µM, 100% = cells with rucaparib alone), 90.7% (active); in [10] (at 0.313 µM, OCI-P5x cells, without rucaparib) it was 66.2% (active). The viability in [10] (at 1.25 µM, OCI-C5x cells, with rucaparib 10 µM, 100% = cells with rucaparib alone) is 120% (inactive); in assay [10] (at 1.25 µM, OCI-C5x cells, without rucaparib) it was 101% (inactive); in assay [10] (at 1.25 µM, OCI-P5x cells, with rucaparib 20 µM, 100% = cells with rucaparib alone), 84.2% (active); in assay [10] (at 1.25 µM, OCI-P5x cells, without rucaparib) it was 84.9% (active); in assay [10] (at 5 µM, OCI-C5x cells, with rucaparib 10 µM, 100% = cells with rucaparib alone) it was 78.5% (active); in [10] (at 5 µM, OCI-C5x cells, without rucaparib) it was 109% (inactive). Besides, the viability in [10] (at 5 µM, OCI-P5x cells, with rucaparib 20 µM, 100% = cells with rucaparib alone) was 46.8% (active); in [10] (at 5 µM, OCI-P5x cells, without rucaparib), 49% (active).

On to `COc1cc(C(C)C)c(Oc2cnc(NC(CO)CO)nc2N)cc1I`, for which the compound was classed as inactive in [1], in assay [3], in [4], in assay [11], in assay [5] and in assay [6]. Further, in assay [2], the half-maximal activity concentration (AC50) is 14.8 µM (active).

For `CC(C)CNc1ccnc(NCc2csc(-c3ccccc3)n2)n1`, the AC50 in assay [1] is 16.6 µM (active); in assay [2], 16.6 µM (active); in [3] it was 14.8 µM (active); in assay [4], 16.6 µM (active); in assay [11], 20.9 µM (active); in assay [5] it was 20.9 µM (active).

`COc1cc(F)c(C(C)C)cc1-c1ccc(C(F)(F)F)cc1CN1C(=O)O[C@H](c2cc(C(F)(F)F)cc(C(F)(F)F)c2)[C@@H]1C`: the compound was called inactive in assay [1], in [2], in [3], in assay [4], in [11] and in assay [5]. Also, the call in assay [6] was inactive.
